Values without a mark were called inactive. How the calls were made is not given here.
What follows are compounds tested against Pantothenate synthetase (Mycobacterium tuberculosis (strain ATCC 25618 / H37Rv)) (UniProt P9WIL5) (assay: Recombinant Mtb pantothenate synthetase (PanC) inhibitors, coupled enzyme, confirmatory (AID 375;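 further: 0% = full reaction with vehicle and 100% = no enzyme background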)). Conditions: coupled enzyme assay; at 10 µM, hits give high values.
Pantothenate synthetase (Mycobacterium tuberculosis (strain ATCC 25618 / H37Rv)), sequence (P9WIL5 whole entry, looked up): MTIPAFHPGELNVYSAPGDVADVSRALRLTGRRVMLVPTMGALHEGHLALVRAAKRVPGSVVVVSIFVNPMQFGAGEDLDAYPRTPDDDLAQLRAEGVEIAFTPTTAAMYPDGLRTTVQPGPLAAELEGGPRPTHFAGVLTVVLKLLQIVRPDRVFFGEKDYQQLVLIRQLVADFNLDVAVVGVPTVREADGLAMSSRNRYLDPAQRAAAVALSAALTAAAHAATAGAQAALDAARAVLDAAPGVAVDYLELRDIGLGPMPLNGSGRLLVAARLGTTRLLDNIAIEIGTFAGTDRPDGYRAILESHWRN

SMILES	inhibition
c1ccc2nc(-c3nc4ccccc4[nH]3)ccc2c1	0%
CCOC(=O)COc1ccc(C2NC(C(=O)O)CS2)cc1 (stereo unspecified)	0%
O=C1CC(c2ccc(S(=O)(=O)N3CCN(c4ccccc4)CC3)cc2)CN1 (stereo unspecified)	0%
CC(=O)N1CCc2cc(S(=O)(=O)NCCC(=O)Nc3cc(C)cc(C)c3)ccc21	2%
Cc1ccc(CNC(=O)C2CCN(S(=O)(=O)c3cccs3)CC2)o1	0%
CS(=O)(=O)N(CC(=O)Nc1ccc2c(c1)OCO2)Cc1ccc(Cl)cc1	0%
Cc1noc(C)c1C(=O)OCC(=O)Nc1ccccc1C(=O)NC(C)c1ccccc1 (stereo unspecified)	14%
CCc1nnc(-n2nc(C)cc2-c2ccccc2)n1N	3%
O=C(NCc1ccc2c(c1)OCO2)c1cccc2c1C(=O)N(C1CCCCC1)C2	5%
Cc1cccc(C(=O)N2CCN(C(=O)c3cccc(C)c3)C(C)C2)c1 (stereo unspecified)	0%
CCOC(=O)N1CCN(C(=O)c2ccc3nc4cc(Cl)ccc4c(=O)n3c2)CC1	8%
OCc1nc2ccccc2n1CC(O)Cn1ccc2ccccc21 (stereo unspecified)	1%
CCOC(=O)C1=C(C)Nc2nc(SCC(=O)OC)nn2C1c1cc(F)cc(F)c1 (stereo unspecified)	3%
COc1nc(OC)nc(N2CCC(NC(=O)C(Cc3ccc(C(C)C)cc3)NC(C)=O)CC2)n1 (stereo unspecified)	5%
COc1ccc(N(CC(=O)NC2CCCC2)C(=O)Cn2nnc(-c3ccc(C)cc3)n2)cc1	0%
Cn1c(=O)cc(OCC(=O)NCCCN2CCN(c3cccc(Cl)c3)CC2)c2ccccc21	0%
